Hits are enriched below; roughly 1.2% of the tested compounds scored in any of these assays.
RXFP1 antag – RXFP1 (human) relaxin receptor antagonism. Q9HBX9. HEK293-RXFP1, relaxin-stimulated cAMP HTRF, 30 min; active compounds read low. activity change, negative = inhibition, % at 57.5 µM. 350,000 tested, 0.59% active. AID 1259400;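 active = activity change of -60% or lower, but not beyond a set lower limit; inconclusive = change between -60% and -40%, or beyond the set limit; inactive = change above -40%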; note: % is set by controls: 0 for no effect and ±100 for the full control effect
Target sequence (Q9HBX9 whole entry, looked up): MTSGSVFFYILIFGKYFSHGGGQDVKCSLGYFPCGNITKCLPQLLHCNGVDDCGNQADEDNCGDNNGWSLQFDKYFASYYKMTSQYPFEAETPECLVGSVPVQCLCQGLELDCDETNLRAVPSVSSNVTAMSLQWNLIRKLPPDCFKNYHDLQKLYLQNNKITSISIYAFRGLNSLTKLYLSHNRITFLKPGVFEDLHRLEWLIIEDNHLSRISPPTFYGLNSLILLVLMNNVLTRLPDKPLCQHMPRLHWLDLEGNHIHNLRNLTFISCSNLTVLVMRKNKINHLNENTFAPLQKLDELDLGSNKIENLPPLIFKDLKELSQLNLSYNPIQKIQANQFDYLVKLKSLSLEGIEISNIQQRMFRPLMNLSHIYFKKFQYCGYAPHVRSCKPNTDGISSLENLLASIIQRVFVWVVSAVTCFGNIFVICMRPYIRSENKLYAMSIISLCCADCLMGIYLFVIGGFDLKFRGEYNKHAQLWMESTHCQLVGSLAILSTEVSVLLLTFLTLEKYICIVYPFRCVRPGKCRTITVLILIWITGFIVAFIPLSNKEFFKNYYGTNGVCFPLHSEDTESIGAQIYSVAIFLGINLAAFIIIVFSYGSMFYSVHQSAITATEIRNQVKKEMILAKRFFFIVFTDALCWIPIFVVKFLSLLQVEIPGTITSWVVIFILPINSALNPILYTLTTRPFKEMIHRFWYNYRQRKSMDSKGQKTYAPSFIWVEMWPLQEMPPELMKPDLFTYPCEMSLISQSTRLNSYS
RXFP1 agonist – agonists of human relaxin receptor RXFP1 | HEK293T-RXFP1 cAMP TR-FRET, 30 min; response scale: percent of porcine relaxin response, buffer zero | AID 2676 | 370,000 tested, 0.3% active | Potency, µM (series often up to 57.5 µM), inactives show at the top dose activation, actives largely listed as activators | Q9HBX9; active = well fitted activation curve with a large enough effect; inconclusive = small, poorly fitted or top-dose-only effect; note: potency is the fitted concentration of half-maximal effect; % is set by controls: 0 for no effect and ±100 for the full control effect; nearly all actives have a fitted effect of over 60% in size
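cAMP rise read by TR-FRET after 30 min, 37C compound exposure (up to 58 uM) in RXFP1-transfected HEK293 cells with Ro 20174 present. EC50 from Hill-equation fits, with 29 nM porcine relaxin as 100% and buffer as basal.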
gsp antag – antagonists of gsp mutant (McCune-Albright syndrome) | gsp-mutant cells, cAMP HTRF, 30 min | Potency, µM (highest dose often 76.9 µM), for the others: at the highest dose activity change, negative = inhibition, actives largely listed as inhibitors | 340,000 tested, 0.4% active; calls by dose curve; cell line not stated here;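 note: intracellular cAMP measured with PDE inhibitor Ro 20-1724 present during compound exposure; potency is the fitted concentration of half-maximal effect; % is set by controls: 0 for no effect and ±100 for the full control effect; nearly all actives have a fitted effect of over 65% in size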
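Cells in G418 medium, seeded 16-24 h, 37C; buffer exchange to DPBS + 1 mM CaCl2, 0.5 mM MgCl2, 0.05% BSA; cpds in DMSO + […] (300 uM stock), 30 min 37C; HTRF cAMP detection.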
pAkt inh – inhibitors of Akt phosphorylation | Neuro2A IGF-stimulated pAkt S473 HTRF, 20 min; active compounds read low | activity change, % for hits at 50 µM | 360,000 tested, 0.32% active; in the data active = activity change below about -80%; inconclusive = mostly about -51% to -80%; note: % is set by controls: 0 for no effect and ±100 for the full control effect
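Single-point screen (50 µM final compound) in Neuro2A cells stimulated 20 min with 6 nM IGF at 37 deg C. After lysis, Ser473-phosphorylated Akt read by HTRF (ex 330 nm, em 615/665 nm) as the 665/615 ratio.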
gsp agonist – agonists of gsp mutant (McCune-Albright syndrome) | gsp mutant cells, cAMP HTRF, 30 min | Potency, µM (top dose mostly 76.9 µM), for the others: at the highest dose activation (cAMP increase), actives largely listed as activators | 340,000 tested, 0.13% active; active = well fitted activation curve with a large enough effect; inconclusive = small, poorly fitted or top-dose-only effect, or another doubt; inactive = no such curve, though single readings can be large or run the other way; cell line not stated here;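 note: phosphodiesterase inhibitor Ro 20-1724 added with compounds to block cAMP breakdown; potency is the fitted concentration of half-maximal effect; nearly all actives have a fitted effect of over 60% in size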
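Cells stably selected in G418 were plated at 2000/well, grown 16-24 hr, then given compounds in DMSO with the PDE inhibitor […] (300 uM solution added) for 30 min at 37C; cAMP was read by HTRF.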
* marks the source's active call; other numbers are inactive results; i = inactive; ? = inconclusive; . = not tested or not shown; [ ] = remark or other dose.

SMILES | RXFP1 antag | RXFP1 agonist | gsp antag | pAkt inh | gsp agonist
Oc1ccc(COC2CCN(Cc3ccccc3)C2)c2cccnc12 (centres undefined) | . | 2% | . | . | .
CCCc1ncc(C(=O)O)s1 | 0 | . | . | . | .
FC(F)(F)c1nc(N2CCCC2)ncc1-c1nnnn1-c1ccccc1 | 22 | 1% | 35µM* | i | -35%
CC(C)c1nc(N2CCN(C(=O)c3ccccc3)CC2)c(C#N)c2c1COC(C)(C)C2 | 4 | 4% | 15% | i | 19%
NC(=O)CC12CC3CC(C1)CC(CC(N)=O)(C3)C2 | -1 | 1% | -7% | -82%* | -29%
CC(C)CCC(CCNCc1ccccn1)c1ccc(Cl)cc1 (centres undefined) | -69* | -1% | 3% | i | 16%
O=C(O)c1ccc(OCCN2CCCCC2)cc1 | 6 | . | . | . | .
Cc1cccc(-n2ncc3c(NCCCN4CCCC4=O)ncnc32)c1 | -3 | 1% | -23% | -106%* | -40%
CCCCCC(=O)N/N=C/c1ccc([N+](=O)[O-])o1 | -20 | 4% | 0% | i | -34%
COc1cccc(N2CCN(C(c3ccccn3)c3nnnn3C(C)(C)C)CC2)c1 (centres undefined) | -5 | 0% | 7% | -105%* | -25%
CN(C)S(=O)(=O)c1cccc(NC(=S)N/N=C/c2cc(Br)ccc2O)c1 | -84* | 2% | 50µM* | i | -4%[15.4 µM]
O=C(NCc1ccccn1)C1CCCN(Cc2cnn(-c3ccccc3)c2-n2cccc2)C1 (centres undefined) | -1 | -5% | -24% | -98%* | -8%
COc1ccc(CN(Cc2ccco2)C(=O)c2ccccc2F)cc1 | -13 | -2% | . | . | .
CCOc1nc(NC(=O)NS(=O)(=O)Oc2cccc(F)c2)nc(-c2ccccc2)n1 | . | 0% | . | . | .
CCOc1ccc(NC(=O)Nc2cc(C(C)C)c(O)cc2C)cc1 | -5 | 1% | -10% | i | 8%[15.4 µM]
CCOC(=O)Cc1nnc(Nc2cccc(C)c2)c2ccccc12 | 10 | 0% | -14% | -109%* | 3%
COc1ccc(CCNC(=O)c2cc(S(=O)(=O)N3CCC4(CC3)OCCO4)ccc2F)cc1OC | -23 | -2% | 11µM* | i | ?
CN(C)CCOC1=Cc2ccccc2Sc2ccc(Cl)cc21 | -32 | . | . | . | .
CCCCOCc1cc(CN2CCN(c3cccc(Cl)c3)CC2)c(O)c2ncccc12 | 15 | -2% | . | . | .
Cc1cc2c(c(=O)n1-c1ccccc1)C1O[C@](c3ccsc3)(Cc3ccccc31)O2 | . | -1%[11.5 µM] | . | . | .
Cc1nn(-c2ccccc2)c(C)c1/C=N/O | -21 | 2% | 7% | -111%* | 10%
Cc1ccc(C)c(CSc2nnc([C@@H]3CCCN3)o2)c1 | 11 | 0% | 5% | i | 15%
CC(C)(C)OC(=O)CNC(=O)c1[nH]cnc1C(=O)NCCCCCNC(=O)OC(C)(C)C | . | 1% | 35µM* | i | -2%
Nc1nc(Sc2ccc([N+](=O)[O-])c3nonc23)c2[nH]cnc2n1 | 13 | . | -17% | i | 13µM*
COc1ccc(NC(=O)c2cc(OC)c(OC)c(OC)c2)cc1S(=O)(=O)N1CCCCC1 | -9 | 1% | 0% | i | -6%[15.4 µM]
SMILES | RXFP1 antag | RXFP1 agonist | gsp antag | pAkt inh | gsp agonist
Cc1ccc(C)c(C(=O)NCCN(C)C)c1 | 7 | 1% | 21% | -110%* | -34%
Cc1ccc(OCc2cc(C(=O)N(C)CCc3nc4ccccc4[nH]3)no2)cc1C | -3 | 0% | 35µM* | i | 2%
CCC(C)(C(=O)NC1CCCCC1)N(C(=O)CNC(C)=O)c1c(C)n(C)n(-c2ccccc2)c1=O (centres undefined) | -12 | -1% | -1% | -131%* | ?
NS(=O)(=O)c1cc2c(cc1Cl)CN(C1CCCCC1)C2=O | -15 | . | . | . | .
CCCc1cc(C(=O)NC2CCCCC2)no1 | 8 | 3% | 5% | i | -21%
CCOC(=O)c1c(C)[nH]c(C(=O)COC(=O)CCC(=O)c2ccc3c(c2)OCCO3)c1C | -2 | 0% | 28µM* | i | 5%
CCC(C(=O)Nc1ccccc1C(=O)OC)n1nc(C)c2c(C)n(-c3ccc(C)cc3)nc2c1=O (centres undefined) | -16 | 3% | . | . | .
CC(C)c1ccccc1NC(=S)NC(=O)C1CCCCC1 | -65* | . | -4% | i | ?
C[C@H](CO)N1C[C@H](C)[C@H](CN(C)C(=O)c2ccccn2)Oc2ncc(Br)cc2C1=O | 5 | . | . | i | -30%
O=C(NCc1ccccn1)c1ccc(Cn2c(=S)[nH]c3ccccc3c2=O)cc1 | -77* | 2% | -2% | i | -135%
CCOc1ccc(Nc2cc(C)nc3ccc(C)cc23)cc1 | -31 | . | ? | i | -15%[15.4 µM]
O=C(Nc1ccc([N+](=O)[O-])cc1)Nc1ccc(OC(F)F)c(Cl)c1 | ? | 1% | 40µM* | i | -26%
COc1ccccc1C1/C(=C(\O)c2ccc3c(c2)OCCO3)C(=O)C(=O)N1CCCN(C)C (centres undefined) | . | 2% | . | . | .
CC12CCC(=O)N1C(C(=O)Nc1nc3ccc(Cl)cc3s1)CS2 (centres undefined) | -60* | 0% | -16% | i | 4%[15.4 µM]
C=CCn1c(C)cc(C(=O)CSc2nc3ccccc3c(=O)[nH]2)c1C | -6 | 1% | ? | -110%* | -29%
CCc1noc(C)c1C(=O)OCC(=O)Nc1nc(-c2ccc(F)c(F)c2)cs1 | -13 | 0% | 40µM* | i | 8%
COC(=O)Nc1nc(C)c(C(=O)N(C)C)s1 | -11 | 2% | 11% | -127%* | 16%
CN1CCN(C(=O)Nc2cccc(Cl)c2)c2cccnc21 | 5 | 23% | . | . | .
COc1ccc2nc(N3CCN(C(=O)c4ccco4)CC3)sc2c1 | -24 | -1% | . | . | .
O=C(Nc1cc(C(F)(F)F)ccc1-n1cncn1)c1ccc(Cl)cc1 | -17 | 2% | 11% | -91%* | -3%
O=C1C(=O)N(CCN2CCOCC2)C(c2ccccc2)/C1=C(\O)c1ccc2c(c1)OCCO2 (centres undefined) | 10 | ? | 21% | i | ?
CCOC(=O)Cc1ccc(NC(=O)N2CCC(CN3CCCCCC3)CC2)cc1 | 6 | 1% | . | . | .
N#Cc1nc(COc2ccccc2)oc1NCCN1CCOCC1 | -18 | 1% | -7% | i | -6%[15.4 µM]
O=C(CCCn1c(=S)[nH]c2cc3c(cc2c1=O)OCO3)NCCc1ccc(Cl)cc1 | -29 | . | . | i | ?
CC1(C)Cc2c(sc3ncnc(NN)c23)CO1 | 9 | 13µM* | 5% | i | ?
C/C(=N\O)c1ccc(OCC(=O)N2CCCCC2)cc1 | -15 | . | . | . | .

Source: PubChem
